{
  "source": "the supplement of paper PMC6555819",
  "data": [
    {"system": "THRa homodimer (NR concentration 90 nM)", "test": "PBM binding z-score (relative to random genomic background probes); higher = stronger binding; sequences stand for … in GC…GCGATTGACAGCGTAGAATGAAGG", "outline": "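Custom Agilent 4×180K protein-binding microarrays carried double-stranded probes. Their 34-nt variable regions held direct-repeat seeds, single-nucleotide variants, half-site ablations and random human genomic background sequences. Arrays were incubated 1 h with ligand-free nuclear receptor dimers in PBS pH 7.4, 2% milk, 0.02% Triton X-100, 1 mM DTT, 0.2 mg/mL BSA and 0.4 mg/ml salmon testes DNA. Antibodies against each partner (one per run) detected binding, and scanned fluorescence was regression-normalized. Binding z-scores use random background probes as reference.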", "values": [
      {"sequence": "TCTCGGAGGACACAAAGGTCAGAGCTTTCCAGAG", "PBM binding z-score": 0.913},
      {"sequence": "ACTAGTTGGTCAGCTGAGGTCACACCCAATTCGG", "PBM binding z-score": 4.84},
      {"sequence": "TAGCCTAGGTCATTCAGGGGCCAGCATAGAAAGC", "PBM binding z-score": 0.61},
      {"sequence": "CGTCCAAGGTCACGGTCAGTGAAAGAGACTCGAA", "PBM binding z-score": 3.63},
      {"sequence": "AGAATGAGGTCATTAAGATCAGGGAATTGCGGTC", "PBM binding z-score": 3.69},
      {"sequence": "GCTTACGGGTCCAAGGTTATAGCATGAATAGAAT", "PBM binding z-score": 0.551},
      {"sequence": "TACCCTAGGTCATTGGGCCAGTATAGTACGCATC", "PBM binding z-score": 1.37},
      {"sequence": "CGTCAAAGATCAAGGTAACGTAACAGAAAGCAGC", "PBM binding z-score": 0.524},
      {"sequence": "CCTTACGGGTCACGTGGTTATAGCACGACGAGCG", "PBM binding z-score": 0.0729},
      {"sequence": "AACGAAAGGTCGAAGGTGAGTATACCCACCCGAA", "PBM binding z-score": -0.462},
      {"sequence": "CAAACTAGGTCACTAAAGGTCAAAGTCGAATGAC", "PBM binding z-score": 2.19},
      {"sequence": "ATATGTAGGTTATCTGGGGTCATTCAGACTAGGC", "PBM binding z-score": 3.91},
      {"sequence": "CGTCCGAGGTCATAGGAGGTCAGTGAAGACAGAT", "PBM binding z-score": 3.58},
      {"sequence": "GCTGCTAGGTCAACTGATGGTCACCTAAAGCTCG", "PBM binding z-score": 1.69},
      {"sequence": "CCTACTGGGCCAAAAAGGTCATTGATGCCGATAA", "PBM binding z-score": 0.474},
      {"sequence": "CGAACAAGGTCATCCAGGACAGTGAATACATTGA", "PBM binding z-score": 3.3},
      {"sequence": "TCTTGTAGGTCAATAGAGGTTAAGAAAGTGCGCT", "PBM binding z-score": 0.329},
      {"sequence": "GATACAGGGTCAAGGTCAGAGTACGCGTATTGAT", "PBM binding z-score": 3.55},
      {"sequence": "TAGCCTAGGTCGTTCAGGGGCCAGTATAGAAAGC", "PBM binding z-score": -0.169},
      {"sequence": "ATATGTAGGTTAAGCGTCATTCAGGTTGGTTCGC", "PBM binding z-score": 0.263},
      {"sequence": "AGAATGGGGTTATACGTAGATCAGGGAAGAAAGT", "PBM binding z-score": 1.53},
      {"sequence": "AATAAAGGGTCATCGTAGGCCAGAGTACGCACAG", "PBM binding z-score": 0.425}
    ]}
  ]
}
